About 900 (25%) of roughly 3,600 compounds were called active. No rule for the calls is given here. The list is a sample of the results. Measured potencies and affinities stand elsewhere.
These compounds were tested against Protein Tat (Human immunodeficiency virus type 1 group M subtype B (isolate HXB2)) (UniProt P04608) (assay: inhibitors of Tat binding to TAR RNA, dose response, counter-screen for Vif-APOBEC3G degradation inhibitor project, biochemical, fluorescence polarization, FAM-labeled TAR RNA (AID 1117361)). Details: outcome: dose series up to 100 µM unless noted; series mostly up to 100 µM.
With `CN(C(=O)CSc1nnc(N)s1)c1c(N)n(Cc2ccccc2)c(=O)[nH]c1=O` the outcome was “inactive”.
For `CC(C)CN(C(=O)CN1CCN(S(=O)(=O)c2ccccc2)CC1)c1c(N)n(CC(C)C)c(=O)[nH]c1=O`, the outcome was “inactive”.
`Cc1cccc(N2CCN(CC(=O)Nc3nccs3)CC2)c1C` was tested, and the outcome was “inactive”.
For `COC(=O)CSc1nnc(CNC(=O)c2ccccc2OC)n1-c1ccc(OC)cc1`, the outcome was “inactive”.
In the case of `CS(=O)(=O)N1CCCC(C(=O)NCCCN2CCC(Cc3ccccc3)CC2)C1` (stereo unspecified), the outcome is reported as “inactive”.
For `O=C1C2C3CC(C(Br)C3Br)C2C(=O)N1c1ccccn1` (stereo unspecified), the outcome was “inactive”.
For `CCOc1ccc2nc(N3CCCC(C(=O)NCCCN4CCOCC4)C3)sc2c1` (stereo unspecified), the outcome was “inactive”.
With `COc1cc(OC)c2ccc(=O)oc2c1C(CCN1CCCC(C)C1)c1ccc2c(c1)OCO2` (stereo unspecified) the outcome was “inactive”.
For `O=C1C(Cc2ccccc2)SC(=Nc2ccccc2)N1c1ccccc1` (stereo unspecified), the outcome was “inactive”.
For `COc1ccc2[nH]c(C(=O)O)c(CCN3C(=O)c4cccc([N+](=O)[O-])c4C3=O)c2c1`, the outcome was “inactive”.
`COc1ccc2nc(NNC(=O)c3cc(=O)c4ccccc4o3)sc2c1` was tested, and the outcome was “inactive”.
For `Cc1ccc2cc3c(NC(=O)c4cccnc4)nn(C)c3nc2c1`, the outcome was “inactive”.
For `O=C1C2CCCN2C(c2ccccc2)N1c1nccs1` (stereo unspecified), the outcome was “inactive”.
In the case of `O=C1NN(c2cccc(Br)c2)C(=O)/C1=C\c1ccccc1`, the outcome is reported as “inactive”.
For `CCCCc1cc(=O)oc2cc(OCC(=O)N(CC)CC)c(Cl)cc12`, the outcome was “inactive”.
In the case of `Cc1ccccc1C(=O)NCC(=O)OC(C)C(=O)NC(C)CCc1ccccc1` (stereo unspecified), the outcome is reported as “inactive”.
With `CC(C)(C)n1nc2c(c1NC(=O)c1ccc(Br)o1)CS(=O)C2` (stereo unspecified) the outcome was “inactive”.
With `O=C(Nc1cccc(OC(F)(F)F)c1)c1ccc(Br)o1` the outcome was “inactive”.
For `Cc1cc(C)c2nc(SCC(=O)NCCN3C(=O)CSC3=O)cc(C)c2c1`, the outcome was “inactive”.
In the case of `CCN(CC)CCNC(=O)Cc1c(C(=O)O)n(C)c2ccccc12`, the outcome is reported as “inactive”.
In the case of `COc1ccc(NC(=O)CN2CCC(C(N)=O)CC2)cc1`, the outcome is reported as “inactive”.
`O=c1cc(CO)oc(C(Nc2ccccn2)c2ccc(F)cc2)c1O` (stereo unspecified) was tested, and the outcome was “inactive”.
For `OCCNc1ccc(Cl)cc1`, the outcome was “inactive”.
For `O=C(c1ccco1)N1CCN(C(=O)c2cn(-c3ccccc3)nc2-c2ccccc2)CC1`, the outcome was “inactive”.
With `O=C(c1ccco1)N1CCN=C1SCc1cccc(Cl)c1` the outcome was “inactive”.
`CC(C)(C)c1cc(C(C)(C)C)cc(S(=O)(=O)CCc2ccccn2)c1` was tested, and the outcome was “inactive”.
`C#CC(=O)N(c1cc(OC)ccc1OC)C(C(=O)NC1CCCC1)c1cccs1` (stereo unspecified) was tested, and the outcome was “inactive”.
`COc1ccccc1-c1c(C)[nH]n2c(=O)c(Cc3ccccc3)c(C)nc12` was tested, and the outcome was “inactive”.
`CCOC(=O)Nc1nnc(-c2ccccc2OC)s1` was tested, and the outcome was “inactive”.
With `O=C(O)Cn1c(SC2CCCCC2)nc2ccccc21` the outcome was “inactive”.
With `Cc1nn(Cc2ccc(Cl)cc2)c(C)c1NC(=O)c1cc(-c2ccc3c(c2)OCO3)on1` the outcome was “inactive”.
For `Cc1cc(C)cc(NC(=O)CN2CCC(NC(=O)Cc3ccccc3)CC2)c1`, the outcome was “inactive”.
`CC(C)c1ccc(-c2nc(N3CCCC3)nc3n[nH]c(N)c23)cc1` was tested, and the outcome was “inactive”.
`N#Cc1ccc(N2CCN(C(=O)c3cccc(F)c3)CC2)c(F)c1` was tested, and the outcome was “inactive”.
In the case of `CC(C)Oc1ccc2ccccc2c1C=O`, the outcome is reported as “inactive”.
In the case of `Cc1cc(C)n2nc(SC(C)C(=O)N3CCCC3)nc2n1` (stereo unspecified), the outcome is reported as “inactive”.
`Cc1nc(OCc2ccccc2)c2ccccc2n1` was tested, and the outcome was “inactive”.
`Oc1ccc(/C=N/N=C/c2ccc(O)c(O)c2)cc1O` was tested, and the outcome was “inactive”.
For `COc1ccc(CCNCc2ccc(OCc3ccccc3)cc2)cc1`, the outcome was “inactive”.
`O=c1cc(CSc2ccccn2)c2ccccc2[nH]1` was tested, and the outcome was “inactive”.
With `Cc1ccnc(N2CCCC(C(=O)Nc3cc(F)ccc3C)C2)n1` (stereo unspecified) the outcome was “inactive”.
`Cn1c(=O)c2c(ncn2CCCNC2=CC(C)(C)CC(=O)C2)n(C)c1=O` was tested, and the outcome was “inactive”.
With `N=C1C(c2nc3ccccc3c(=O)[nH]2)=C(O)CN1c1ccccc1` the outcome was “inactive”.
In the case of `O=C(Nc1ccc2c(c1)OCCO2)C1CCC1`, the outcome is reported as “inactive”.
In the case of `C/C(=N\OCC(=O)Nc1ccc2c(c1)OCCO2)c1ccc2c(c1)OCCO2`, the outcome is reported as “inactive”.
For `COc1ccc(-c2cc(C(=O)NCCCn3ccnc3)no2)cc1OC`, the outcome was “inactive”.
`O=C(CSc1nnc(CCCO)n1-c1ccccc1)NCCc1ccccc1` was tested, and the outcome was “inactive”.
`CCc1ccc(N(C2C=CS(=O)(=O)C2)S(=O)(=O)c2ccc(C)cc2)cc1` (stereo unspecified) was tested, and the outcome was “inactive”.
With `O=C(c1cnn2c(C(F)F)cc(C3CC3)nc12)N1CCc2ccccc2C1` the outcome was “inactive”.
In the case of `Cc1cc(F)ccc1S(=O)(=O)Nc1ccccc1C(=O)Nc1ccc2[nH]c(=O)[nH]c2c1`, the outcome is reported as “inactive”.
`CN(C)CCNC(=O)C(=O)c1c(-c2ccccc2)cc2ccccn12` was tested, and the outcome was “inactive”.
For `Cc1ccccc1OCC(=O)NN1Cc2ccccc2C1=N`, the outcome was “inactive”.
`CCN1C(=O)c2ccccc2S(=O)c2ccc(C(=O)NC3CC3)cc21` (stereo unspecified) was tested, and the outcome was “inactive”.
`CCCCC(=O)NCCNC(=O)c1cc(OCC(F)(F)F)ccc1OCC(F)(F)F` was tested, and the outcome was “inactive”.
`CC(C)NC(=O)c1cc(-c2ccco2)nn1-c1ccc(Cl)cc1` was tested, and the outcome was “inactive”.
With `COc1ccccc1NC(=O)N1CCCC1C(=O)NC1CCCCC1` (stereo unspecified) the outcome was “inactive”.
With `Cc1[nH]c(=O)nc(NN=Cc2ccc(Cl)cc2)c1C(=O)Nc1ccc(Cl)cc1` the outcome was “inactive”.
For `CN1C(=O)CSc2ccc(NC(=O)NCc3cccnc3)cc21`, the outcome was “inactive”.
`Nc1c2c(nc3ccccc13)CCC2` was tested, and the outcome was “inactive”.
`O=C(Nc1nc2ccc(Cl)cc2s1)C1CCCO1` (stereo unspecified) was tested, and the outcome was “inactive”.
In the case of `COc1cc(NC(=O)c2cccs2)c(OC)cc1NC(=O)CCn1nnc2ccccc21`, the outcome is reported as “inactive”.
`O=C(CS(=O)(=O)c1cn(Cc2ccc(F)cc2)c2ccccc12)N1CCCCC1` was tested, and the outcome was “inactive”.
With `O=C(N/N=C/c1ccc(OC(=O)c2cccs2)cc1)c1cccc(F)c1` the outcome was “inactive”.
`O=C(Nc1ccccc1-c1nnn(CC(=O)N2CCc3ccccc3C2)n1)C1CCC1` was tested, and the outcome was “inactive”.
For `CC(=O)n1nc(-c2ccc(Cl)cc2)nc1NCc1ccco1`, the outcome was “inactive”.
With `CNc1nc(Sc2cccc(C(F)(F)F)c2)cc(C(F)(F)F)n1` the outcome was “inactive”.
For `O=C(CCN1C(=O)c2ccccc2C1=O)NCc1ccco1`, the outcome was “inactive”.
In the case of `O=C1CSC(c2nn(-c3ccccc3)cc2-c2cc3ccccc3oc2=O)N1Cc1ccco1` (stereo unspecified), the outcome is reported as “inactive”.
`CC(=O)N1CCCc2cc(S(=O)(=O)N(C)CCC#N)ccc21` was tested, and the outcome was “inactive”.
For `CCOC(=O)c1c(NC(=O)CCN2CCOCC2)sc(C)c1-c1ccccc1`, the outcome was “inactive”.
For `CCc1c(C)[nH]c(=S)c(C#N)c1C`, the outcome was “inactive”.
